Structures are written as SMILES. Results filed as inconclusive are left out. The source made the active and inactive calls. The calls were made as follows, unless noted: active = hit-call score of the fitted dose curve at least 0.9, where 1 is the maximum; inconclusive = response in the unintended direction; inactive = score below 0.9.

Sequence of Peroxisome proliferator-activated receptor gamma (Homo sapiens) (P37231 whole entry, looked up): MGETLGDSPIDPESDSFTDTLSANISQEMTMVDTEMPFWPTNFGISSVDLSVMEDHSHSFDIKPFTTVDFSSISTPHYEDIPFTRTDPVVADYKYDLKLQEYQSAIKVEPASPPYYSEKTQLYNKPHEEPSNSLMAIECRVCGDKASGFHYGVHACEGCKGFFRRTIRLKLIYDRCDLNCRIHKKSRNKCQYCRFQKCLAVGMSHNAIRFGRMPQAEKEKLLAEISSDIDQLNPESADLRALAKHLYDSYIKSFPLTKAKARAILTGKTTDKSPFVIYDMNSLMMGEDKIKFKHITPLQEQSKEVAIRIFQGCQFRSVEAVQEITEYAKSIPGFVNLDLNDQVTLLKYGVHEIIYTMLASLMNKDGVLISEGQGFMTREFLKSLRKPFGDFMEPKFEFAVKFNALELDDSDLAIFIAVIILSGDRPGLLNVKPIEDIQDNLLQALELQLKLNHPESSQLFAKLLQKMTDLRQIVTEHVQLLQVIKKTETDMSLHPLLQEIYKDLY
Sequence of Retinoic acid receptor RXR-alpha (Homo sapiens) (P19793 whole entry, looked up, the tested form may be a part): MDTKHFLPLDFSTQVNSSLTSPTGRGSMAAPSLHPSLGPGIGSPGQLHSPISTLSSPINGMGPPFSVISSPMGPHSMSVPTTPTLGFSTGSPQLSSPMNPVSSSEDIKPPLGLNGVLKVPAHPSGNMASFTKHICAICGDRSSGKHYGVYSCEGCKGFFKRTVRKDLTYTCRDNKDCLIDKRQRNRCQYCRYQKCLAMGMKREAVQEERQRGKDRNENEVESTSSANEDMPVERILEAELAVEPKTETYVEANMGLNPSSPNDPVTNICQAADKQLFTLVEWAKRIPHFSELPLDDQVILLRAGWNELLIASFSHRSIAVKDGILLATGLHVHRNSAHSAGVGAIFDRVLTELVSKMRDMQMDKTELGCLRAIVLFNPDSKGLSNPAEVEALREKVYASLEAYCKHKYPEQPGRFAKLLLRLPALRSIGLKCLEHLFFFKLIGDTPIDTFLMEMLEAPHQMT
Sequence of Estrogen receptor (Homo sapiens) (P03372 whole entry, looked up): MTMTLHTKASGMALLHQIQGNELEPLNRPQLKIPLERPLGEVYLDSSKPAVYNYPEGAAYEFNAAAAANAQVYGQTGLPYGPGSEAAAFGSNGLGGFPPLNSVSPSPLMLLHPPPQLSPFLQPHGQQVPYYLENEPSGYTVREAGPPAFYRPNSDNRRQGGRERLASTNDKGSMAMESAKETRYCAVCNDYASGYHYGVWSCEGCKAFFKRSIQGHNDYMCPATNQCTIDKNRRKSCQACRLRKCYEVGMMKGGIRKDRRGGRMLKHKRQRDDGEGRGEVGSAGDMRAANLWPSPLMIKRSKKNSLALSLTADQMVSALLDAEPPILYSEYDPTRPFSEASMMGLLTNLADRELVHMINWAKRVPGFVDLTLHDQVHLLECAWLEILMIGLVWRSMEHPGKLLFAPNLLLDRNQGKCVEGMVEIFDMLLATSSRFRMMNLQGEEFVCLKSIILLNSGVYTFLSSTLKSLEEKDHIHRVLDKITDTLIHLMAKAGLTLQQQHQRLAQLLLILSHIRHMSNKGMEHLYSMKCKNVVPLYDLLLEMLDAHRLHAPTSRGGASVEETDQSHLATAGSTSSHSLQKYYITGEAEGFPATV

The target in one test is Estrogen receptor (Homo sapiens) (UniProt P03372). The experiment in a line: OT_ERa_GFPERaERE_0480: Odyssey Thera (OT) 8-hour HeLa Transcription Induction Assay for Estrogen Receptor (AID 2283381; active = hit-call score of the fitted dose curve at least 0.9, where 1 is the maximum; inactive = score below 0.9). The essentials:
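Cells (HeLa) receive compound; after 8 h, reporter fluorescence is imaged and quantified by high-content analysis. Gain-of-signal relative to DMSO gives the endpoint.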
As for `Cc1cccc(N)c1`, the result was inactive.

On to `COC(N)=O`, for which the result was inactive.

In the case of `Nc1ccc2ccccc2c1`, the call was inactive.

Regarding `O=[N+]([O-])c1ccccc1`, the compound was classed as inactive.

Turning to `[N-]=[N+]=[N-]`, the compound was called inactive.

As to `O=P1(N(CCCl)CCCl)NCCCO1` (centres undefined), the outcome was inactive.

As for `Nc1cc2c3c(c1)C(c1ccccc1)=N[C@@H](NC(=O)c1cccnc1)C(=O)N3CC2`, the result was inactive.

With `CCC1(c2ccccc2)C(=O)N=C(O)NC1=O` (centres undefined), the compound was classed as inactive.

Regarding `COCCOCCO`, the outcome was inactive.

For the compound `c1ccc(OP(Oc2ccccc2)Oc2ccccc2)cc1`, the call was inactive.

As for `CC(Cl)(Cl)C(=O)O`, the call was inactive.

Regarding `CC(Cc1ccc(OCC(=O)O)cc1)NCC(O)c1csc(C(F)(F)F)n1` (centres undefined), the compound was classed as inactive.

`CN(C)C(=O)Cl`: the result was inactive.

For the compound `CC1(C)CN=C(NN=C(/C=C/c2ccc(C(F)(F)F)cc2)/C=C/c2ccc(C(F)(F)F)cc2)NC1`, the call was inactive.

As for `FC(F)(F)c1ccc(Cl)cc1`, the compound was classed as inactive.

Regarding `CCOS(=O)(=O)OCC`, the compound was classed as inactive.

On to `ClC(Cl)c1ccccc1`, for which the call was inactive.

Take `O=C(O)CF`: the call was inactive.

As to `Nc1ccc(Cl)cc1`, the compound was classed as inactive.

On to `CCCCOCCOP(=O)(OCCOCCCC)OCCOCCCC`, for which the call was inactive.

In general, AC50 refers to the midpoint of the concentration-response curve, whichever way the signal moves. With `CCOP(=S)(Oc1ccc([N+](=O)[O-])cc1)c1ccccc1` (centres undefined), the AC50 was 12.7 µM (active).

In the case of `c1ccc2c(c1)sc1ccccc12`, the result was inactive.

Take `c1ccc2c(c1)Nc1ccccc1S2`: the outcome was inactive.

`Cc1ccc(O)cc1C`: the call was inactive.

Consider `CCCCOCC1CO1` (centres undefined), for which the result was inactive.

On to `CSC(C)(C)C=NO`, for which the compound was called inactive.

Another test shares this target. The experiment in a line: OT_ERa_GFPERaERE_0120: Odyssey Thera (OT) 2-hour HeLa Transcription Induction Assay for Estrogen Receptor (AID 2283382). A digest of the protocol:
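Measures ESR1 pathway reporter gain-of-signal in HeLa cells after a 2-hour treatment, detected as fluorescent protein induction by microscopy, DMSO as baseline.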
Take `Cc1cccc(N)c1`: the call was inactive.

On to `COC(N)=O`, for which the result was inactive.

With `Nc1ccc2ccccc2c1`, the compound was classed as inactive.

On to `O=[N+]([O-])c1ccccc1`, for which the compound was called inactive.

In the case of `[N-]=[N+]=[N-]`, the compound was classed as inactive.

As for `O=P1(N(CCCl)CCCl)NCCCO1` (centres undefined), the result was inactive.

Turning to `Nc1cc2c3c(c1)C(c1ccccc1)=N[C@@H](NC(=O)c1cccnc1)C(=O)N3CC2`, the compound was called inactive.

For the compound `CCC1(c2ccccc2)C(=O)N=C(O)NC1=O` (centres undefined), the compound was classed as inactive.

Turning to `COCCOCCO`, the compound was classed as inactive.

As to `c1ccc(OP(Oc2ccccc2)Oc2ccccc2)cc1`, the outcome was inactive.

On to `CC(Cl)(Cl)C(=O)O`, for which the call was inactive.

With `CC(Cc1ccc(OCC(=O)O)cc1)NCC(O)c1csc(C(F)(F)F)n1` (centres undefined), the compound was called inactive.

Regarding `CN(C)C(=O)Cl`, the result was inactive.

As for `CC1(C)CN=C(NN=C(/C=C/c2ccc(C(F)(F)F)cc2)/C=C/c2ccc(C(F)(F)F)cc2)NC1`, the outcome was inactive.

As for `FC(F)(F)c1ccc(Cl)cc1`, the compound was called inactive.

For the compound `CCOS(=O)(=O)OCC`, the compound was called inactive.

On to `ClC(Cl)c1ccccc1`, for which the compound was called inactive.

Regarding `O=C(O)CF`, the compound was classed as inactive.

For the compound `Nc1ccc(Cl)cc1`, the result was inactive.

`CCCCOCCOP(=O)(OCCOCCCC)OCCOCCCC`: the outcome was inactive.

For `CCOP(=S)(Oc1ccc([N+](=O)[O-])cc1)c1ccccc1` (centres undefined), the concentration at half-maximal activity (AC50) is 18.4 µM (active).

For `c1ccc2c(c1)sc1ccccc12`, the call was inactive.

As to `c1ccc2c(c1)Nc1ccccc1S2`, the result was inactive.

For `Cc1ccc(O)cc1C`, the compound was called inactive.

Regarding `CCCCOCC1CO1` (centres undefined), the compound was classed as inactive.

Consider `CSC(C)(C)C=NO`, for which the call was inactive.

A further test concerns the target Retinoic acid receptor RXR-alpha (Homo sapiens) (UniProt P19793). The experiment in a line: OT_NURR1_NURR1RXRa_0480: Odyssey Thera (OT) 8-hour HEK293T Protein Complementation Assay for Nurr1/retinoid X receptor (RXR) (AID 2283385). The essentials:
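Compounds are applied to HEK293T cells carrying Nurr1 and RXRα linked to reporter fragments. After 8 h, fluorescence intensity reports heterodimer formation, with DMSO as baseline.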
As for `Nc1ccc2ccccc2c1`, the compound was classed as inactive.

As to `O=[N+]([O-])c1ccccc1`, the compound was classed as inactive.

As to `O=P1(N(CCCl)CCCl)NCCCO1` (centres undefined), the call was inactive.

Turning to `Nc1cc2c3c(c1)C(c1ccccc1)=N[C@@H](NC(=O)c1cccnc1)C(=O)N3CC2`, the AC50 was 50 µM (active).

Take `CCC1(c2ccccc2)C(=O)N=C(O)NC1=O` (centres undefined): the result was inactive.

As for `COCCOCCO`, the outcome was inactive.

On to `c1ccc(OP(Oc2ccccc2)Oc2ccccc2)cc1`, for which the compound was called inactive.

Take `CC(C)(C)c1ccc(O)cc1`: the compound was classed as inactive.

On to `CC(Cl)(Cl)C(=O)O`, for which the call was inactive.

In the case of `CC(Cc1ccc(OCC(=O)O)cc1)NCC(O)c1csc(C(F)(F)F)n1` (centres undefined), the result was inactive.

For `CN(C)C(=O)Cl`, the result was inactive.

`FC(F)(F)c1ccc(Cl)cc1`: the compound was called inactive.

With `ClC(Cl)c1ccccc1`, the result was inactive.

For `O=C(O)CF`, the compound was called inactive.

As for `Nc1ccc(Cl)cc1`, the call was inactive.

Consider `CCCCOCCOP(=O)(OCCOCCCC)OCCOCCCC`, for which the call was inactive.

Take `CCOP(=S)(Oc1ccc([N+](=O)[O-])cc1)c1ccccc1` (centres undefined): the compound was called inactive.

As for `c1ccc2c(c1)Nc1ccccc1S2`, the result was inactive.

As for `Cc1ccc(O)cc1C`, the outcome was inactive.

As to `CCCCOCC1CO1` (centres undefined), the compound was called inactive.

Take `CSC(C)(C)C=NO`: the call was inactive.

A further test concerns the target Peroxisome proliferator-activated receptor gamma (Homo sapiens) (UniProt P37231). Nature of the test: OT_PPARg_PPARgSRC1_0480: Odyssey Thera (OT) 8-hour Protein-Complementation Assay for Peroxisome Proliferator-activated Receptor Gamma / SRC-1 Co-activator (AID 2283387).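 Also: nuclear to cytoplasmic split Venus YFP fluorescence ratio reporting PPARg SRC-1 interaction.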 The essentials: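 Split-YFP (IFP1/IFP2) PPARg/SRC-1 reporter, HEK293T, 37 °C, 5% CO2; 8 h compound; formaldehyde fix + Draq5; high-content imaging, N/C ratio, ≥350 cells/image, positive direction vs DMSO.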
With `Cc1cccc(N)c1`, the compound was classed as inactive.

For `COC(N)=O`, the outcome was inactive.

Regarding `Nc1ccc2ccccc2c1`, the compound was called inactive.

In the case of `O=[N+]([O-])c1ccccc1`, the compound was classed as inactive.

For `[N-]=[N+]=[N-]`, the compound was called inactive.

As for `O=P1(N(CCCl)CCCl)NCCCO1` (centres undefined), the outcome was inactive.

As to `Nc1cc2c3c(c1)C(c1ccccc1)=N[C@@H](NC(=O)c1cccnc1)C(=O)N3CC2`, the call was inactive.

Consider `CCC1(c2ccccc2)C(=O)N=C(O)NC1=O` (centres undefined), for which the result was inactive.

Consider `COCCOCCO`, for which the call was inactive.

Regarding `c1ccc(OP(Oc2ccccc2)Oc2ccccc2)cc1`, the result was inactive.

On to `CC(C)(C)c1ccc(O)cc1`, for which the compound was called inactive.

Turning to `CC(Cl)(Cl)C(=O)O`, the compound was classed as inactive.

As for `CC(Cc1ccc(OCC(=O)O)cc1)NCC(O)c1csc(C(F)(F)F)n1` (centres undefined), the compound was called inactive.

In the case of `CN(C)C(=O)Cl`, the result was inactive.

Turning to `CC1(C)CN=C(NN=C(/C=C/c2ccc(C(F)(F)F)cc2)/C=C/c2ccc(C(F)(F)F)cc2)NC1`, the result was inactive.

Turning to `FC(F)(F)c1ccc(Cl)cc1`, the compound was called inactive.

Consider `CCOS(=O)(=O)OCC`, for which the result was inactive.

For the compound `ClC(Cl)c1ccccc1`, the result was inactive.

With `O=C(O)CF`, the result was inactive.

`Nc1ccc(Cl)cc1`: the result was inactive.

For `CCCCOCCOP(=O)(OCCOCCCC)OCCOCCCC`, the result was inactive.

Consider `CCOP(=S)(Oc1ccc([N+](=O)[O-])cc1)c1ccccc1` (centres undefined), for which the call was inactive.

With `c1ccc2c(c1)sc1ccccc12`, the compound was called inactive.

As to `c1ccc2c(c1)Nc1ccccc1S2`, the outcome was inactive.

With `CCCCOCC1CO1` (centres undefined), the compound was classed as inactive.

Turning to `CSC(C)(C)C=NO`, the compound was classed as inactive.

The values are drawn from PubChem BioAssay (EPA / NIEHS).
